# Screening results as filed in PubChem BioAssay.
# G9a block: G9a (human) methyltransferase inhibition; G9a H3K9 monomethylation, AlphaScreen, 2 h; 350,000 compounds, 8.8% hits; Q96KQ7; Potency, µM (top dose mostly 102 µM), for the others: at the highest dose activity, negative = inhibition, most hits filed as inhibitors; further: potency means the concentration at half of the fitted maximal effect; on the % scale 0 is the no-effect control and ±100 the full control effect; nearly all actives have a fitted effect of over 75% in size
# Target sequence (Q96KQ7 913-1193 limits assumed): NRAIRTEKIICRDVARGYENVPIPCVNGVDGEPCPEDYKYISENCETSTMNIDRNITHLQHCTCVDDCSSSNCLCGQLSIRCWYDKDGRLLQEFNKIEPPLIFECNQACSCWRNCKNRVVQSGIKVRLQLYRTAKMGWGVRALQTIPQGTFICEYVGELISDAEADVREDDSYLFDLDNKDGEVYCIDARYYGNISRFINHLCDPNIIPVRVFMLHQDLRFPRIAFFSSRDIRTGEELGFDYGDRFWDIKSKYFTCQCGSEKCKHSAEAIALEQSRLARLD
#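 Readings reflect AlphaScreen signal from monomethyl-H3K9 antibody detection. HMT at 20 nM; substrate b-H3K9 500 nM; cofactor SAM 20 uM; 2 h RT reaction; compounds tested as titrations in qHTS with 15 min preincubation.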
# HP1b chromo inh: HP1-beta chromodomain-methylated histone interaction inhibition | AID 540317 | P83916 | Potency, µM (highest dose often 114 µM), for the others: top-dose activity change, negative = inhibition, actives largely listed as inhibitors | 390,000 compounds, 0.56% hits | AlphaScreen HP1-beta / biotin-H3K9me3 peptide binding; further: potency means the concentration at half of the fitted maximal effect; nearly all actives have a fitted effect of over 70% in size
#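 Compound inhibition of the preformed complex between 50 nM HP1-beta and 50 nM biotinylated H3K9me3 peptide was read by AlphaScreen. Buffer was PBS pH 7.4 with 0.01% Tween-20. Incubations ran 30 min at room temperature, with 10 ug/mL donor/acceptor beads.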
# PI5P4Ka inh: blocks human PI5P4K alpha kinase activity | PI5P4Kalpha enzyme, ADP-Glo luminescence, 60 min; active compounds read low | max response, % | 330,000 compounds, 1.2% hits; active means max response of -50% or lower; inconclusive means between -30% and -50%; inactive means -30% or higher; further: value at the top dose of about 77 µM; on the % scale 0 is the no-effect control and ±100 the full control effect
# Target sequence (P48426 whole entry, looked up): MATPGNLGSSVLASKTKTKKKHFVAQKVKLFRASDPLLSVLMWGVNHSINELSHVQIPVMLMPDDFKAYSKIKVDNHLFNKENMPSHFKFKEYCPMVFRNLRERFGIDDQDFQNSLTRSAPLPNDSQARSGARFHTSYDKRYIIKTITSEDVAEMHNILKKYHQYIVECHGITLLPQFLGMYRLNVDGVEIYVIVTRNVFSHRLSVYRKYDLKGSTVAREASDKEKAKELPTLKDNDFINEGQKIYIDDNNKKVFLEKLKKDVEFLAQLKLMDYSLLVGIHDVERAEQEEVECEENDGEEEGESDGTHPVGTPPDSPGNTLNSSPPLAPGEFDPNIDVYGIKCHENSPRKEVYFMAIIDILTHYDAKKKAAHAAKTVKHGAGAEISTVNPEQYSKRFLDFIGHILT
#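 Single end-point luminescence (ADP-Glo) quantified ADP from PI5P4Kalpha turnover; ATP 5 microM final, 1 h at RT, 0.1% CHAPS and 0.28 mM EGTA in HEPES pH 7.4.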
# BAZ2B block: BAZ2B (human) inhibition | AlphaScreen BAZ2B-H3K14Ac peptide displacement | 360,000 compounds, 4.4% hits | Potency, µM (series often up to 114 µM), inactives show top-dose activity change, negative = inhibition, most hits filed as inhibitors; further: potency means the concentration at half of the fitted maximal effect; on the % scale 0 is the no-effect control and ±100 the full control effect; nearly all actives have a fitted effect of over 60% in size
#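 Protein-peptide AlphaScreen: BAZ2B 50 nM, b-H3K14Ac 50 nM, 1x PBS pH 7.4 + 0.01% Tween-20. Preincubation 30 min RT; cpd 30 min RT (top 110 uM); beads 20 min RT, light-protected.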
# L3MBTL1 block: L3MBTL1 (human) inhibition; AID 485360; Potency, µM (top dose mostly 57.1 µM), for the others: top-dose activity, negative = inhibition, usual class: inhibitors; 230,000 compounds, 0.66% hits; AlphaScreen L3MBTL1–H3K9me1 peptide binding; further: potency means the concentration at half of the fitted maximal effect; on the % scale 0 is the no-effect control and ±100 the full control effect; nearly all actives have a fitted effect of over 60% in size
#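 AlphaScreen proximity signal between nickel-chelate acceptor and streptavidin donor beads (final 10 ug/mL) reports binding of 50 nM L3MBTL1 to 75 nM biotin-H3 K9me1 peptide; complex incubated with compounds 30 min at room temperature; cefsulodin titration as control.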
# JMJD2A Tudor inh: blocks the human JMJD2A Tudor domain; O75164; Potency, µM (doses to about 114 µM), inactives show top-dose activity change, negative = inhibition, hits mostly inhibitors; 390,000 compounds, 4.4% hits; AID 504339; AlphaScreen JMJD2A-Tudor / H3K4me3 peptide binding; further: potency means the concentration at half of the fitted maximal effect; on the % scale 0 is the no-effect control and ±100 the full control effect; nearly all actives have a fitted effect of over 50% in size
# Starred values were filed as active, the others as inactive; ? = inconclusive; / = no result given; [ ] = remark or other dose. Shown are actives, neighbours in structure and some others; about 11% of the full set was active somewhere. Unless noted, the call rests on the fitted dose curve; in most records, active means well fitted inhibition curve with a large enough effect; inconclusive means small, poorly fitted or top-dose-only effect; inactive means no such curve, though single readings can be large or run the other way.
SMILES,G9a block,HP1b chromo inh,PI5P4Ka inh,BAZ2B block,L3MBTL1 block,JMJD2A Tudor inh
COc1cc(/C=N\NC(=O)CNC(=O)C(c2ccccc2)c2ccccc2)ccc1O,6.6%,0.2%,2.9,-23.7%,-4.1%,-17.9%
O=[N+]([O-])c1cc([N+](=O)[O-])c(Oc2c(F)ccc(F)c2F)cc1NN1CCCCC1,31.6µM*,?,-3.2,?,-5.7%,?
O=C(NCc1ccccc1)c1ccc2c(=O)n(CCCN3CCCC3=O)c(=S)[nH]c2c1,44.7µM*,32.2%,-14.4,-10.8%,/,-16.9%
CCCCC(CC)CNC(=O)CN(C)S(=O)(=O)c1ccc2c(c1)c(=O)n(C)c(=O)n2C (stereo not given),1.2%[59 µM],39.7%,/,-1.9%[57.1 µM],/,6.1%
COc1ccc(-c2nnc(SCC(=O)NCc3ccco3)o2)cc1,?,12.8%,/,-38.5%,/,-26.7%
CC(=O)Nc1cccc(NC(=O)CSc2nnc(Cc3cccn3C)n2CCc2ccccc2)c1,50.1µM*,1.2%,/,-37.4%,-12.7%,-15.6%
O=C(NCc1n[nH]c(=S)n1-c1cccc(C(F)(F)F)c1)c1ccco1,12.6µM*,27.2%,-1.9,18.0%,/,12.6µM*
Cc1c2c(c(C)n1C)C(C(=O)NC1CCCCC1)N(Cc1ccccc1)C2=O (stereo not given),50.1µM*,11.9%,2.8,/,/,-10.4%
O=C1C=C(Nc2ccc(O)cc2)CC(c2ccco2)C1 (stereo not given),?,3.1%,-8.3,-3.5%,?,-33.3%
CCOC(=O)C(=O)N1CCC(C(=O)OC)CC1,35.5µM*,8.5%,-2.5,-37.1%,-0.2%,4.9%
Cc1c(Cl)cccc1NC(=O)N1CCC(CN2CCCC2)CC1,-2.8%[59 µM],28.6%,/,-0.1%,/,4.0%
CC(C)(C)c1nnc(NC(=O)CCS(=O)(=O)c2ccccc2)s1,28.2µM*,-8.8%,-10.4,-8.6%,/,-2.1%
CC1=NN=C(c2ccccc2)C(c2c[nH]c3ccccc23)N1O (stereo not given),?,-9.9%,1.9,-10.5%,-5.3%,-18.8%
Cn1nc([N+](=O)[O-])c(C(C#N)c2nc3ccccc3n2C)c(Cl)c1=O (stereo not given),?,?,-8.9,35.5µM*,-17.2%,?
C=CCNC(=S)NNC(=O)COc1ccc(Cl)cc1Cl,10µM*,1.0%,0.5,10.5%,-6.9%,?
O=C(/C=C\c1ccc(-c2cccc([N+](=O)[O-])c2)o1)N1CCOCC1,31.6µM*,2.9%,-0.4,?,-14.2%,-31.2%
Cc1c(NC(=S)NC(=O)C(c2ccccc2)c2ccccc2)cccc1C(=O)O,3.4%,-11.2%,/,-2.4%,-0.3%,?
COc1cc(-c2ccc3ncnc(N(C)Cc4csc(C)n4)c3c2)cc(OC)c1OC,/,/,/,/,/,-20.6%
COc1cccc(CCn2c(N)cc(=O)[nH]c2=S)c1OC,/,46.4%,/,/,/,0.7%
O=C1C=C(Nc2ccccc2C(=O)O)c2ccccc2C1=O,/,15.8µM*,?,35.5µM*,/,22.4µM*
O=C(c1cc2ccccc2cc1O)N1CCN(c2ccccc2O)CC1,44.7µM*,-12.7%,-25.0,-34.9%,-6.1%,?
Cc1ccc(NC2=C(C(=O)c3ccccc3)N(C)S(=O)(=O)c3ccccc32)cc1,22.8%[0.501 µM],?,-5.3,25.1µM*,-23.5%,?
O=C(CSc1nnc(C2CC2)n1C1CC1)c1ccc(F)cc1,18.8%[59 µM],33.4%,-1.7,11.6%,-0.8%,3.4%
COc1cc(C(=O)NC(=S)N(C)Cc2ccccc2)cc(OC)c1OC,-30.1%,6.2%,-8.5,?,-1.0%[11.4 µM],-26.1%
Cc1ccc(N(C)S(=O)(=O)c2ccc3c(c2)CCC(=O)N3)cc1C,/,/,/,/,/,-8.5%
SMILES,G9a block,HP1b chromo inh,PI5P4Ka inh,BAZ2B block,L3MBTL1 block,JMJD2A Tudor inh
CC(C)N=c1scc(-c2cccs2)n1/N=C/c1ccc(O)c(O)c1O,3.98µM*,25.1µM*,-60.2*,31.6µM*,?,22.4µM*
CC(C)(C)c1ccc(S(=O)(=O)/C=C/C#N)cc1,0.947µM*,/,/,/,/,/
S=c1[nH]nc(-c2ccccn2)n1/N=C/c1cccc2ccccc12,0.398µM*,?,-13.0,28.2µM*,31.6µM*,5.62µM*
O=C(CSc1nccc(=O)[nH]1)NCc1ccc2c(c1)OCO2,?,25.1%,0.0,-8.6%,/,-19.6%
Cc1ccc(C(=O)/C=C/C(=O)O)cc1,10µM*,10.3%,3.3,11.2%,7.3%,-13.8%
Cc1ccc(Cc2ccc(C(=O)NNC(N)=S)o2)cc1,56.2µM*,-9.2%,-22.9,-2.5%,0.9%,-33.0%
Cc1ccccc1OC(=O)CSc1nnc(-c2cccs2)o1,?,43.8%,/,-15.0%,/,5.0%
Cc1ccc(NC(=O)CN2CCc3ccccc3C2)cc1S(=O)(=O)N1CCOCC1,-6.1%[59 µM],11.1%,2.8,-32.6%,5.9%,-14.3%
COC(=O)c1c(-c2ccc(Cl)cc2)noc1N1CCN(c2ccc(OC)cc2)CC1,-41.5%[59 µM],16.8%[57 µM],/,0.5%,/,-7.8%
C(=C1/CCCC2=C1Nc1ncnn1C2c1ccccc1)/c1ccccc1 (stereo not given),44.7µM*,/,/,-37.8%[57.1 µM],-5.4%,/
Cc1ccc(N(CC(=O)Nc2ccc(F)cc2F)S(=O)(=O)c2cccs2)cc1,-2.8%[59 µM],42.9%,/,/,/,-13.7%
COc1ccccc1N1CCN(C(=O)c2cc(CC(C)C)on2)CC1,-3.5%[59 µM],63.2%,/,6.3%,/,3.4%
CC(C)CCn1c(=O)c2sccc2n2c(CCCC(=O)NCCc3ccccc3)nnc12,5.9%[59 µM],37.3%,/,-23.2%,/,-6.2%
COc1ccc(Br)cc1/C=N/NC(=O)CN1CCCCC1,/,25.9%,-1.7,2.2%,22.5%,1.3%
O=C(Nc1nnc(SCc2ccc(F)cc2)s1)c1ccccn1,50.1µM*,64.9%,-12.9,25.1µM*,/,28.2µM*
CC(=O)Nc1ccc(Oc2cc(NC(C)=O)cc([N+](=O)[O-])c2)cc1,1.9%,?,?,-13.8%,2.1%,17.8µM*
O=C(CSc1cccc[n+]1[O-])CSc1cccc[n+]1[O-],/,37.0%,-3.3,-23.4%,10.1%,2.1%
Cc1ccc(-n2ncc(C(=O)N3CCN(C4CCCCC4)CC3)c2C2CCN(C(=O)OC(C)(C)C)CC2)cc1,-15.5%[59 µM],15.1%,/,6.5%[57.1 µM],/,-12.3%
CCOC(=O)C1=C(C)N(CCCC(=O)O)C(=O)NC1c1ccc([N+](=O)[O-])cc1 (stereo not given),-43.0%,36.7%,-86.2*,3.3%,-1.4%,-8.7%
CCn1c(C)c(C(C)=O)c(N2CCCCC2)nc1=S,44.7µM*,30.3%,3.4,14.0%,-1.1%,-16.0%
CCN(CC(=O)Nc1ccc(Br)cc1)CC(=O)Nc1cc(C)on1,79.4µM*,20.8%,5.7,14.4%,-7.8%,-4.8%
O=C1C=C(Nc2ccccc2)c2ccccc2C1=O,39.8µM*,?,0.0,?,?,-31.5%
CC(=O)Nc1ccc(OC[C@@H](O)CNC(C)C)cc1,7.9%[21.5 µM],/,/,/,/,/
